Assay [1] concerns the target Cellular tumor antigen p53 (Homo sapiens) (UniProt P04637). The assay is described as follows: TOX21_p53_BLA_p2_ratio: Tox21 HCT-116 p53 Agonism Beta-lactamase Assay, Ratio, Phase 2 (AID 2283592). In short, it runs like this: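 Read-out is the blue/green (460/530 nm, 405 nm excitation) ratio after 2 h CCF4-AM loading, fitted as gain versus DMSO. Compounds, pinned at 217-fold dilution from DMSO stocks, stayed 16 h on HCT-116 beta-lactamase reporter cells seeded 5 h earlier.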

Assay [2] has the same target. Description: TOX21_p53_BLA_p3_ratio: Tox21 HCT-116 p53 Agonism Beta-lactamase Assay, Ratio, Phase 3 (AID 2283596). In short, it runs like this: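 Cells were seeded at 4000/well, rested 5 h at 37C, then dosed with DMSO compound solutions (217-fold dilution) for 16 h. CCF4-AM substrate was loaded for 2 h at room temperature, and the 460/530 nm emission ratio was fitted for gain of signal versus DMSO.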

Assay [3] can be described thus: TOX21_p53_BLA_p4_viability: Viability Assessment in the Tox21 HCT-116 p53 Agonism Beta-lactamase Assay, Phase 4 (AID 2283597).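 Also: hits lower the luminescence signal meaning cytotoxicity.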 Summed up: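 Cytotoxicity as reduced cellular ATP (CellTiter-Glo luminescence, 30 min room temperature), measured in the same wells following the CCF4 FRET p53 reading. Human HCT-116 cells received compounds in DMSO (217-fold dilution) for 16 h.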

The target of assay [4] is Cellular tumor antigen p53 (Homo sapiens) (UniProt P04637). Description: TOX21_p53_BLA_p5_ratio: Tox21 HCT-116 p53 Agonism Beta-lactamase Assay, Ratio, Phase 5 (AID 2283599). Summed up: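 HCT-116 cells carrying a p53-inducible beta-lactamase reporter were seeded at 4000 cells/well and dosed after 5 h with compound in DMSO (217-fold dilution). After 16 h at 37C, CCF4-AM substrate was added for 2 h, and the 460/530 nm emission ratio was scored as gain-of-signal versus DMSO.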
Chain of Cellular tumor antigen p53 (Homo sapiens) (P04637 whole entry, looked up): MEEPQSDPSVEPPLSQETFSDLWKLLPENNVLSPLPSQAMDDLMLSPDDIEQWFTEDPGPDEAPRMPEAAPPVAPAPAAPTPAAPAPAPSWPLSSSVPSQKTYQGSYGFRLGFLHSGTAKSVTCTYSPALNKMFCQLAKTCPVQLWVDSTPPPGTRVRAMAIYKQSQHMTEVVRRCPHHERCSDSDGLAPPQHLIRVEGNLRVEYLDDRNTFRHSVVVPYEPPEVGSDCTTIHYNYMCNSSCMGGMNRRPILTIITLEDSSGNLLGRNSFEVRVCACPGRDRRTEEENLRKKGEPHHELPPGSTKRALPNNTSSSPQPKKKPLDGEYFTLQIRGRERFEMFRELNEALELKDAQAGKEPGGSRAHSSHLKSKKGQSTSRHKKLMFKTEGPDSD

A short description of assay [5]: TOX21_p53_BLA_p5_viability: Viability Assessment in the Tox21 HCT-116 p53 Agonism Beta-lactamase Assay, Phase 5 (AID 2283600). In short, it runs like this: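 Viability came from CellTiter-Glo ATP luminescence, read after 30 min at room temperature. Before this, HCT-116 p53-bla cells (4000/well) had 16 hours of compound exposure at 37C, with DMSO stocks diluted 217-fold on transfer.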

The target in assay [6] is Cellular tumor antigen p53 (Homo sapiens) (UniProt P04637). The assay is described as follows: TOX21_p53_BLA_p4_ratio: Tox21 HCT-116 p53 Agonism Beta-lactamase Assay, Ratio, Phase 4 (AID 2283601). In short, it runs like this:
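HCT116 cells carrying an inducible beta-lactamase reporter were plated at 4000 cells/well, rested 5 h, then exposed to compounds in DMSO (217-fold dilution) for 16 h at 37C. CCF4-AM substrate was loaded 2 h at room temperature; 460/530 nm emission ratio scored gain-of-signal versus DMSO.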

Assay [7] can be described thus: TOX21_p53_BLA_p3_viability: Viability Assessment in the Tox21 HCT-116 p53 Agonism Beta-lactamase Assay, Phase 3 (AID 2283593).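 Also: cells exposed to compound for 16 h before reading.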 Summed up: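 HCT-116 cells (4000/well) rested 5 h at 37C, then got DMSO compounds by pin tool (217-fold dilution) for 16 h at 37C, 5% CO2. After the bla read, CellTiter-Glo was added and luminescence read at 30 min, room temperature.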

Where “and” joins values, the source holds several entries; their conditions need not be identical. Equal values may be shown once. Inconclusive results are not listed. A structure can be active in one record and inactive in another. Calls of active or inactive are those of the source. The calls were made as follows: active = hit-call score of the fitted dose curve at least 0.9, where 1 is the maximum; inconclusive = response in the unintended direction; inactive = score below 0.9.

What is called AC50 is the midpoint of the concentration-response curve, whichever way the signal moves.

In the case of `CCCCCC(CO)CCC` (stereo not drawn), the outcome in assay [1], in assay [2], in assay [3], in assay [4], in assay [5] and in assay [6] was inactive.

Take `CCC(C)(O)CCC=C(C)C` (stereo not drawn): the result in assay [1], in assay [2], in assay [3], in assay [4], in assay [5] and in assay [6] was inactive.

For `CC1(CO)CN(c2ccccc2)NC1=O` (stereo not drawn), the outcome in assay [1], in assay [2], in assay [3] and in assay [4] was inactive.

As to `O=C=NC1CCC(CC2CCC(N=C=O)CC2)CC1` (stereo not drawn), the result in assay [1], in assay [2], in assay [3], in assay [5] and in assay [6] was inactive.

With `C=CC(C)(O)CCC=C(C)CCC=C(C)C` (stereo not drawn), the outcome in assay [1], in assay [2] and in assay [4] was inactive.

Take `O=C(OCc1ccccc1)C(=O)OCc1ccccc1`: the outcome in assay [1], in assay [2], in assay [4] and in assay [6] was inactive.

As to `COc1cc(C=O)ccc1OC(=O)C(C)C`, the result in assay [1], in assay [2], in assay [4] and in assay [6] was inactive.

Regarding `CC(C)(C)c1n[nH]c(=S)n(N)c1=O`, the result in assay [1], in assay [2], in assay [3] and in assay [4] was inactive.

With `CCC(C(=O)NC(N)=O)c1ccccc1` (stereo not drawn), the result in assay [1], in assay [2], in assay [4], in assay [5] and in assay [6] was inactive.

Regarding `Nc1cc([N+](=O)[O-])ccc1O`, the outcome in assay [1], in assay [2], in assay [3], in assay [4], in assay [5] and in assay [6] was inactive.

For the molecule `CCCCOCCOCCSC#N`, the result in assay [1], in assay [2], in assay [3], in assay [4], in assay [5] and in assay [6] was inactive.

Turning to `O=C(Nc1ccccc1)c1cc([N+](=O)[O-])ccc1Cl`, the result in assay [1], in assay [3], in assay [4], in assay [5] and in assay [6] was inactive.

As to `CC(C)=CCCC(C)CC=O` (stereo not drawn), the result in assay [1], in assay [2], in assay [4] and in assay [6] was inactive.

Regarding `CCOc1ccccc1OCC`, the result in assay [1], in assay [2] and in assay [6] was inactive.

On to `CCCCCCCCCOC(C)=O`, for which the result in assay [1], in assay [2], in assay [3], in assay [4], in assay [5] and in assay [6] was inactive.

Take `C=COCCOCCOCCOC=C`: the outcome in assay [1], in assay [2], in assay [4], in assay [5] and in assay [6] was inactive.

For `CC1CCC2CC1C2(C)C` (stereo not drawn), the outcome in assay [1], in assay [2], in assay [4] and in assay [5] was inactive.

For `OCCCCCO`, the result in assay [1], in assay [2], in assay [4], in assay [5] and in assay [6] was inactive.

For `O=C1CCc2ccccc2O1`, the result in assay [1], in assay [3], in assay [4], in assay [5] and in assay [6] was inactive.

Regarding `O=C(O)C[C@H](O)C[C@H](O)/C=C/c1c(C2CC2)nc2ccccc2c1-c1ccc(F)cc1`, the outcome in assay [1], in assay [2], in assay [3], in assay [4], in assay [5] and in assay [6] was inactive.

Consider `Cc1cc(C2(c3cc(C)c(O)cc3C)OS(=O)(=O)c3ccccc32)c(C)cc1O`, for which the outcome in assay [1], in assay [2] and in assay [5] was inactive.

As to `Clc1ccc(Cl)c(Cl)c1Cl`, the outcome in assay [1], in assay [2], in assay [3], in assay [4] and in assay [5] was inactive. The AC50 in assay [6] is 0.000436 µM (active).

Regarding `C=C(C)C(=O)OCCOC(=O)CC(C)=O`, the result in assay [1], in assay [2], in assay [4], in assay [5] and in assay [6] was inactive.

For `FC1(F)C(F)(F)C(F)(F)C2(F)C(F)(C1(F)F)C(F)(F)C(F)(F)C1(F)C(F)(F)C(F)(F)C(F)(F)C(F)(F)C12F` (stereo not drawn), the result in assay [1], in assay [2], in assay [4], in assay [5] and in assay [6] was inactive.

With `CCCC1CCC(=O)O1` (stereo not drawn), the result in assay [1], in assay [2], in assay [3] and in assay [6] was inactive.

Take `CCC(=O)OCCC(C)CCC=C(C)C` (stereo not drawn): the outcome in assay [1], in assay [2], in assay [4] and in assay [5] was inactive.

Take `C=CC(C)(CCC=C(C)C)OC=O` (stereo not drawn): the result in assay [1], in assay [2] and in assay [6] was inactive.

Consider `CC(CCO)CCc1ccccc1` (stereo not drawn), for which the result in assay [1], in assay [2], in assay [4] and in assay [6] was inactive.

`CC(O)C(C)O` (stereo not drawn): the outcome in assay [1], in assay [2] and in assay [5] was inactive.

As to `O=C1CCCCCCCCCCOCCCCO1`, the outcome in assay [1], in assay [2], in assay [3], in assay [4], in assay [5] and in assay [6] was inactive.

On to `CC1=CCC2C(C1)C2(C)C` (stereo not drawn), for which the result in assay [1], in assay [2], in assay [4], in assay [5] and in assay [6] was inactive.

As to `O=C1O[C@@H]2[C@@H](O)[C@H](O)O[C@@H]2[C@H]1O`, the outcome in assay [1], in assay [2], in assay [4], in assay [5] and in assay [6] was inactive.

Regarding `OC1OC[C@@H](O)[C@H](O)[C@H]1O` (stereo partly drawn), the call in assay [7], in assay [2], in assay [4] and in assay [5] was inactive.

Regarding `O=c1cc(-c2ccccc2)oc2cc(O)cc(O)c12`, the outcome in assay [7], in assay [2] and in assay [5] was inactive. For the same molecule, the AC50 in assay [4] was 22.3 µM (active); in assay [6], 46.1 µM (active).

On to `CN1[C@@H]2CC(OC(=O)[C@H](CO)c3ccccc3)C[C@H]1[C@@H]1O[C@@H]12` (stereo partly drawn), for which the result in assay [7], in assay [2], in assay [3], in assay [4], in assay [5] and in assay [6] was inactive.

Turning to `CCCCc1ccc(N)cc1`, the molecule was classed as inactive in assay [7], in assay [2], in assay [3], in assay [4] and in assay [6].

Turning to `CC[C@]12CCCN3CCc4c(n(c5ccccc45)[C@@](O)(C(=O)OC)C1)[C@@H]32`, the outcome in assay [1], in assay [4], in assay [5] and in assay [6] was inactive.

As to `O=Cc1ccc(F)cc1`, the result in assay [1], in assay [5] and in assay [6] was inactive.

In the case of `CCOC(=S)SSC(=S)OCC`, the molecule was classed as inactive in assay [7], in assay [2], in assay [3], in assay [4], in assay [5] and in assay [6].

With `CC1CC(OC(=O)c2ccccc2O)CC(C)(C)C1` (stereo not drawn), the AC50 in assay [7] was 22.5 µM (active). For the same molecule, the result in assay [7], in assay [2], in assay [3], in assay [4], in assay [5] and in assay [6] was inactive.

Take `CC(=O)C(=O)O`: the molecule was called inactive in assay [7], in assay [2], in assay [3], in assay [4], in assay [5] and in assay [6].

Turning to `CCn1c2ccccc2c2cc(N)ccc21`, the molecule was called inactive in assay [7], in assay [2], in assay [3], in assay [4], in assay [5] and in assay [6]. Moreover, the figures for the AC50 in assay [2] and in assay [6] were 68 µM (active) and 64 µM (active), respectively.

Regarding `CCCCCCOC(=O)CC`, the outcome in assay [1] and in assay [4] was inactive.

As for `C=C(C)[C@@H]1CCC2=CC(=O)C[C@@H](C)[C@]2(C)C1`, the result in assay [1], in assay [4], in assay [5] and in assay [6] was inactive.

Turning to `c1ccc2c(c1)c1cccc3ccc4cccc2c4c31`, the outcome in assay [7], in assay [2], in assay [4], in assay [5] and in assay [6] was inactive. The half-maximal activity concentration (AC50) in assay [2] is 60.5 µM (active); in assay [4], 40.6 µM (active).

As for `Cc1ccc(S)cc1`, the molecule was called inactive in assay [7], in assay [2], in assay [4] and in assay [5].

With `CCCCN`, the molecule was called inactive in assay [7], in assay [2], in assay [3] and in assay [4].

For `CCCC(=O)C(C)=O`, the call in assay [7], in assay [2], in assay [4], in assay [5] and in assay [6] was inactive.

Regarding `CCCCCCCCCCCCN`, the AC50 in assay [7] is 80.4 µM (active) and 66.7 µM (active); in assay [3] it was 62.2 µM (active); in assay [4], 83.1 µM (active); in assay [5], 84.5 µM (active); in assay [6], 86.1 µM (active). Moreover, the result in assay [2], in assay [4], in assay [5] and in assay [6] was inactive.

Source of the values: PubChem BioAssay (EPA / NIEHS).
